FLuc counter – qHTS profiling assay for firefly luciferase inhibitor/activator using purifed enzyme and Km concentrations of substrates (counterscreen for miR-21 project); Luciferin 4-monooxygenase (Photinus pyralis), P08659; purified FLuc, Km substrates, luminescence inhibition; Potency, µM (titrated, usually from 57.5 µM), without a hit: at the top dose activity change, negative = inhibition, actives largely listed as inhibitors; 360,000 compounds, 6.9% hits; AID 588342, 2011;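 also: plate controls were vehicle for no effect and reference inhibitor for full effect; nearly all actives have a fitted effect of over 55% in size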
Target sequence (P08659 whole entry, looked up): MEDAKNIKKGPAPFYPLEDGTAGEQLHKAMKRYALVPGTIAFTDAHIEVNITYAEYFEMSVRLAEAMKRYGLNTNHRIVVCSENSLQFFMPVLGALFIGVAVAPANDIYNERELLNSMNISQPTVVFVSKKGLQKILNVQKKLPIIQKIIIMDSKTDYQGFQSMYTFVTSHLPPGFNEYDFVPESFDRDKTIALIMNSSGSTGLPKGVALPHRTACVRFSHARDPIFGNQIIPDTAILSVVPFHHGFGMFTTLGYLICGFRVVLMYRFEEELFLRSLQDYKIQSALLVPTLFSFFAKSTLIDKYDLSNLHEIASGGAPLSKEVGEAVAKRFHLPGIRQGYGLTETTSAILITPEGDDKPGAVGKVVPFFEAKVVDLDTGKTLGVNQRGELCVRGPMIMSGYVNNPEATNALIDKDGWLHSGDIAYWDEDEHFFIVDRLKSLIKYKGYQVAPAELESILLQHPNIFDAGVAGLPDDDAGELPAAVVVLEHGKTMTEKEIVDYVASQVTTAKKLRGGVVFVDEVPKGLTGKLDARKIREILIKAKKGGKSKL
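Purified P. pyralis luciferase (10nM final) with 10uM D-luciferin and 10uM ATP (Km levels) in 50mM Tris acetate pH 7.5, 10mM Mg acetate, 0.01% Tween-20, 0.05% BSA; qHTS 6-point titration, ~60 µM downward; luminescence read.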
SMN2 splice enh – qHTS Assay for Enhancers of SMN2 Splice Variant Expression; HEK293 SMN2-luciferase splicing reporter, luminescence, 30-36 h; Potency, µM (doses to about 46.1 µM), for the others: at the highest dose activity change, positive = activation, hits mostly activators; 210,000 compounds, 2.8% hits; AID 1458, 2008; also: % of control where 0% means no effect; nearly all actives have a fitted effect of over 55% in size
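HEK293 cells carry an SMN2 […]–luciferase reporter in which exon 7 inclusion puts luciferase in frame. Cells were plated 10-12 h before compound addition, then incubated 30-36 h at 37C. ONE-Glo luminescence was read; sodium butyrate at 4.5 mM final served as control.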
ELG1 repair inh – qHTS screen for small molecules that inhibit ELG1-dependent DNA repair in human embryonic kidney (HEK293T) cells expressing luciferase-tagged ELG1 | HEK293T ELG1-luciferase reporter, luminescence, 16 h; DNA damage induced by 5-fluorouridine | Potency, µM (series often up to 46.1 µM), for the others: at the top dose activity change, negative = inhibition, usual class: inhibitors | 330,000 compounds, 2.3% hits; also: % is scaled to controls: 0 for no effect and ±100 for the full control effect; nearly all actives have a fitted effect of over 55% in size
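In this reporter screen, reduction of luminescence relative to DMSO vehicle indicated activity. Compounds and 5-fluorouridine were added together to 2,000 cells per well, incubated for 16 hr at 37 °C, then developed with ONE-Glo.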
NPC1 prom act – qHTS Assay for NPC1 Promoter Activators; Huh7 NPC1 promoter luciferase reporter, 24 h; Potency, µM (top dose mostly 9.22 µM), for the others: at the top dose activation, usual class: activators; 320,000 compounds, 2.4% hits; also: % of control where 0% means no effect; nearly all actives have a fitted effect of over 60% in size
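Luciferase expression driven by the NPC1 promoter was measured in stably transfected Huh7 cells after a 24 h compound incubation, using a luciferase reagent and a luminescence read.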
Rab9 prom act – qHTS Assay for Rab9 Promoter Activators; Potency, µM (titrated, usually from 9.22 µM), inactives show at the top dose activation, negative = inhibition, usual class: activators; Huh7 Rab9 promoter-luciferase reporter, luminescence, 24 h; AID 485297, 2010; 320,000 compounds, 2.8% hits; also: % of control where 0% means no effect; nearly all actives have a fitted effect of over 60% in size
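Luminescence read-out: Huh7 cells stably expressing Rab9-luciferase, treated 24 h with compound at 37 °C, then lysed with luciferase reagent for 10 min at ambient before reading.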
ELG1 genotoxic – qHTS screen for small molecules that induce genotoxicity in human embryonic kidney (HEK293T) cells expressing luciferase-tagged ELG1. HEK293T ELG1-luciferase reporter, luminescence, 16 h. Potency, µM (titrated, usually from 46 µM), for the others: at the highest dose activity change, positive = activation, actives largely listed as activators. 330,000 compounds, 1.3% hits. AID 504466, 2011; also: % of control where 0% means no effect; nearly all actives have a fitted effect of over 60% in size
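Luminescence read-out: rising ELG1-luciferase signal, reflecting elevated ELG1 protein under genetic stress, flags genotoxic compounds. Cells were treated for 16 hr at 37 °C before ONE-Glo detection.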
* marks the source's active call; other numbers are inactive results; ? = inconclusive; . = no result shown; [ ] = dose if it differs, or a comment. The list is not random: actives were taken first. Their share in the collection is about 9.2%. Calls follow the shape of the dose curve; as a rule, active = well fitted curve in the direction sought with a large enough effect; inconclusive = small, poorly fitted or top-dose-only effect, or another doubt; inactive = no such curve, though single readings can be large; an effect the other way counts as inactive or inconclusive. Potency is read from the fitted curve at half-maximal effect.

SMILES	FLuc counter	SMN2 splice enh	ELG1 repair inh	NPC1 prom act	Rab9 prom act	ELG1 genotoxic
Cn1c(-c2ccccc2)cc(=O)c2ccccc21	-19%	8%	7%	1%	0%	2%
Cc1ccc(NC(=O)c2ccccn2)c(Br)c1	7.6µM*	.	?	?	2.8µM*	4.1µM*
O=C(C1COc2ccccc2O1)N1CCc2ccccc21 (centres undefined)	21µM*	11%	?	3.5µM*	3.5µM*	?
Cc1cc(C)n2c(Nc3ccc(Cl)cc3)c(-c3ccsc3)nc2n1	-11%	7%	.	.	.	.
Cc1ccc(-c2nnc(-c3cccnc3)o2)cc1	12µM*	.	?	2.8µM*	?	21µM*
C/C(=N\NC(=O)c1nnn(-c2nonc2N)c1-c1ccc2c(c1)OCO2)c1ccc(C)cc1	0%	.	0%	11%	0%	0%
CCOc1ccc(S(=O)(=O)N2CCC(C(=O)NCCc3ccccc3)CC2)cc1	-1%	.	-1%	4%	4%	1%
Cc1cc(N2CCOCC2)nc2ccc(NC(=O)CCC(=O)N3CCN(c4ccccc4F)CC3)cc12	6µM*	.	?	?	4µM*	?
CC(C)(C)c1ccc(C(=O)Nc2ccccc2NC(=O)c2ccco2)cc1	19µM*	-13%	?	-1%	-2%	-3%
COCCCNC(=S)NNC(=O)c1cc(-c2cccnc2)nc2ccccc12	11µM*	.	-4%	0%	-3%	4%
c1ccc(-c2noc(-c3cccc4ccccc34)n2)cc1	6µM*	11µM*	?	26%	14%	?
Cc1nc2c(C#N)cnn2c2c1CCN2CC1CCCO1 (centres undefined)	-1%	5%	14%	0%	-1%	6%
COc1cc(/C=C/C(=O)OCC(=O)Nc2cc(S(=O)(=O)N3CCOCC3)ccc2Cl)cc(OC)c1OC	.	.	18µM*	.	.	-1%
Cc1ccc(SCC(=O)NCc2ccccc2)cc1	?	.	21%	-5%	-1%	11%
CC(C(=O)O)c1ccc(C(=O)c2ccccc2)s1 (centres undefined)	17µM*	.	?	6%	29%	?
N#Cc1c(NC(=O)c2ccncc2)sc2c1CCC2	13µM*	?	34%	14%	18%	20%
C/C(=N\NC(=O)c1ccc(Cl)cc1)c1cccc(NC(=O)c2cccnc2)c1	3µM*	?	?	22%	?	-2%
CC1=C(C#N)c2nc(N)c(C#N)c(C)c2/C1=C\c1ccc(-c2ccccc2C(=O)O)o1	?	5%	8.2µM*	-3%	-3%	-15%
COc1ccc(N(CC(=O)Nc2cccc(N(C)S(C)(=O)=O)c2)S(=O)(=O)c2ccc(F)cc2)cc1	-2%	.	13µM*	1%	-5%	-7%
CC(=O)c1ccc(N=Nc2ccc(N(C)C)cc2)cc1	0.3µM*	14%	?	0.56µM*	0.4µM*	?
CN(C)c1ccc(NC(=O)CCN2CCN(c3ccccn3)CC2)cc1	2%	.	8%	3%	-3%	0%
Cc1ccccc1-c1nnc(-c2ccccc2)o1	6.7µM*	13µM*	?	?	3.2µM*	9.2µM*
Cc1ccc2c(c1)COc1c3ccc(C(=O)N[C@@H](C)CO)cc3nn1-2	3.4µM*	.	?	1.6µM*	2.2µM*	?
COc1cc(CC(=O)Nc2ccc(N3CCOCC3)cc2)cc(OC)c1OC	-5%	1%	-7%	5%	-4%	-2%
O=C(Nc1ccc(F)cc1)Nc1ccc(Cl)cn1	-4%[2.3 µM]	?	?	26%	?	?
SMILES	FLuc counter	SMN2 splice enh	ELG1 repair inh	NPC1 prom act	Rab9 prom act	ELG1 genotoxic
CCOC(=O)c1ccc(NC(=O)c2sc3nc4n(c(=O)c3c2C)CCC4)cc1	-2%	.	23µM*	0%	-1%	1%[9.26 µM]
CCN(CC)S(=O)(=O)c1cccc(NC(=O)CNc2cccc(S(=O)(=O)N3CCCC3)c2)c1	0%	.	0.33µM*	-36%	-36%	-14%
Cc1ccccc1C(=O)NCC(=O)O	-1%	13%	6%	-1%	-4%	6%
Oc1cc2c(cc1O)[C@@H]1c3ccc(O)c(O)c3OC[C@]1(O)C2	.	0%	.	.	.	.
O=c1[nH]c2ccccc2nc1/C=C/c1ccc(O)cc1	6.7µM*	.	?	?	3.5µM*	?
Cc1nc(-c2ccccc2)sc1C(=O)NN	4%	-32%	-27%	-5%	-10%	-9%
CC(C)Oc1ccc(S(=O)(=O)N2CCOCC2)cc1NC(=O)c1cc([N+](=O)[O-])ccc1N1CCOCC1	4%	.	?	1%	-3%	-14%
O=C(O)C1CCC[C@@H]2[C@@H]3CC(CN12)[C@@H]1CCCCN1C3 (some centres undefined)	.	10%	.	.	.	.
COc1ccccc1NC(=O)Nc1cccc(NC(C)=O)c1	?	.	?	2%	-7%	3%
CN(C)S(=O)(=O)c1ccc(C(=O)Nc2nnc(SCC(=O)NCC3CCCO3)s2)cc1 (centres undefined)	-1%	.	-1%	2%	2%	5%
CC(C)CC1c2[nH]c3ccccc3c2CCN1CCCn1cccn1 (centres undefined)	-2%	.	18%	1%	9%	-2%
FC(F)(F)Oc1ccc2c(c1)NC(c1ccncc1)=NC(c1cccs1)=N2	-16%	-3%	.	.	.	.
O=C(/C=C/c1ccc(Cl)cc1)NC(=S)Nc1ccc(C(=O)O)cc1	-19%	.	-4%	-4%	-3%	5%
COc1cc(OC)cc(C(=O)Nc2ccc3nc4n(c(=O)c3c2)CCCC4)c1	?	.	?	2.8µM*	?	?
Cc1ccc(-c2nnc(/C=C/c3ccccc3)o2)cc1	17µM*	18µM*	?	22%	18%	?
CCOc1cc(/C=C2/C(=N)N3C(=NC2=O)SN=C3S(=O)(=O)C(C)C)ccc1OC(=O)c1ccco1	-18%	.	22%	-3%	-6%	3%

From PubChem BioAssay
